Compound activity from PubChem BioAssay.
MITF inh: MITF inhibitors, primary screen, biochemical, AlphaScreen, human | Microphthalmia-associated transcription factor (Homo sapiens), O75030 | AlphaScreen MITF homodimerization, bead proximity signal | inhibition, % at 2.6 µM | actives 0.91% (n = 650,000) | AID 1259374, 2018; in the data active means inhibition above about 50%
FBW7 activator: FBW7 E3 ligase activators, primary screen, biochemical, AlphaScreen, human; F-box/WD repeat-containing protein 7 (Homo sapiens), Q969H0; AlphaScreen FBW7–phospho-cyclin E peptide binding, activator screen; normalized activity (activation), % at 26.1 µM; actives 0.13% (n = 650,000); AID 1259310, 2017; in the data active means normalized activity above about 1.9%;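 further: purified mutant Fbw7 with reduced substrate affinity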
Target sequence (Q969H0 whole entry, looked up): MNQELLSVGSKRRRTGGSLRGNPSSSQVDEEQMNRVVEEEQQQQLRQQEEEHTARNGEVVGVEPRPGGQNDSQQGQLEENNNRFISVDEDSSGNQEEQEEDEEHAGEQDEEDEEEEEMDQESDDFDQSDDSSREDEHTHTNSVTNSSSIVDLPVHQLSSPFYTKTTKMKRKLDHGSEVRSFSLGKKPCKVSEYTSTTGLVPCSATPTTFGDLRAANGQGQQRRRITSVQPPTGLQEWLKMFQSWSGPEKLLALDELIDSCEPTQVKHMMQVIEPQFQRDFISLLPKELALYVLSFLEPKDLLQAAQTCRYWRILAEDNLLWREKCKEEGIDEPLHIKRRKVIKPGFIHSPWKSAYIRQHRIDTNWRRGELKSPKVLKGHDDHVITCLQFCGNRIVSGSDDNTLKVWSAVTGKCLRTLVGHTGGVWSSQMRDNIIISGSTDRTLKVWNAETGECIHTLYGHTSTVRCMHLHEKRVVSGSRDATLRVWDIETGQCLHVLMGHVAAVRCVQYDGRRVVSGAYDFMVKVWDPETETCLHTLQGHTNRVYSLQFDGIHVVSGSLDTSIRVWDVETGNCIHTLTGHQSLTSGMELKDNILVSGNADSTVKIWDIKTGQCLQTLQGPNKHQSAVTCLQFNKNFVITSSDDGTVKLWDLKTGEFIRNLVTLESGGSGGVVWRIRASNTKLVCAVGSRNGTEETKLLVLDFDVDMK
GPR151 ag: activators of human GPR151, primary screen, cell-based, PathHunter beta-arrestin, luminescence; actives 1% (n = 650,000); PathHunter beta-arrestin GPR151 cells; activation, % at 11.2 µM; AID 1508602, 2020; in the data active means activation above about 4.9%
TEAD-YAP inh: TEAD-YAP interaction inhibition, primary screen, TEAD-YAP interaction inhibitor project, luminescence, HEK-TIYL cells | AID 1259422, 2018 | inhibition, % at 9.12 µM | TEAD-Gal4/YAP UAS-luciferase luminescence | actives 1.4% (n = 640,000); in the data active means inhibition above about 32%
MITF inh conf: MITF inhibitors, retest of hits, confirmation, biochemical, AlphaScreen, triplicate; shares compounds with MITF inh; AlphaScreen MITF homodimerization, biotin/His-MITF beads; inhibition, % at 2.6 µM; actives 16% (n = 4,700);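 active means inhibition above a cutoff derived from the DMSO control wells, cut at about 28% in these data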;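 further: inhibitors lower the bead chemiluminescence by keeping MITF from dimerizing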
AS interf DR: AlphaScreen optical interference compounds, dose response, counter-screen, biochemical, HTS; AlphaScreen optical interference counterscreen, cell-free; actives 6% (n = 480); IC50, µM; shares compounds with MITF inh; call rule not given here
AS interf ctr: AlphaScreen optical interference compounds, counter-screen for MITF inhibitor project, biochemical, triplicate. shares compounds with MITF inh. LysRS AlphaScreen counterscreen, signal interference. inhibition, % at 2.6 µM. actives 7.6% (n = 4,700). AID 1259376, 2018;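 active means inhibition above a cutoff derived from the DMSO control wells, cut at about 30% in these data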
Of the large screens only hits and unclear results are named; the others gave an inactive call (follow-up assays come after a bar, where shown); ! = a repeat was not active. Hits are enriched below; roughly 3.5% of the tested compounds scored in any of these assays.

CC(C)OCC(O)Cn1c(N2CCN(C)CC2)nc2c1c(=O)[nH]c(=O)n2C (centres undefined)	none
COc1ccc(/C(C)=N\NC(=O)COc2ccc(C)cc2C)cc1OC	none
O=C1NC(=Nc2ccc(F)cc2)S/C1=C/c1ccccc1[N+](=O)[O-]	none
O=[N+]([O-])c1ccccc1CN1CCN(S(=O)(=O)Cc2ccccc2)CC1	MITF inh 70 | MITF inh conf inactive | AS interf ctr inactive
O=C(NCCSCc1ccccc1)c1ccc2c(=O)n(C3CCCCC3)c(=S)[nH]c2c1	none
COc1cccc(COCC(O)CN2CC3(C)CC2CC(C)(C)C3)c1 (centres undefined)	MITF inh 68 | MITF inh conf inactive | AS interf ctr inactive
Cc1cccc(C)c1NC(=O)C1c2cccc[n+]2CC(=O)N1CCO (centres undefined)	none
CCOc1ccc(/C(O)=C2\C(=O)C(=O)N(Cc3cccnc3)C2c2ccc(C)cc2)cc1 (centres undefined)	none
Cn1nc(Oc2ccc(-c3ccccc3)cc2)c(=O)n(C)c1=O	MITF inh 79.7 | MITF inh conf inactive | AS interf ctr inactive
O=C(O)c1cccc(NS(=O)(=O)/C=C/c2ccccc2)c1	none
COCCCNCCOc1c(C)cccc1C(C)(C)C	MITF inh 81.4 | MITF inh conf inactive | AS interf ctr inactive
Cc1cc(Cl)cc(Cl)c1OCCOCCNCCN	MITF inh 64.6 | MITF inh conf inactive | AS interf ctr inactive
COc1ccc(N2CCn3c(SCc4cccc(Cl)c4)nnc32)cc1	none
c1ccc(Oc2cccc(OCCCCN3CCNCC3)c2)cc1	MITF inh 77.3 | MITF inh conf inactive | AS interf ctr inactive
O=C1N[C@@H](Cc2ccccc2)C(=O)N2CCN(C(=O)NCc3ccccc3)C[C@H]12	MITF inh 77 | MITF inh conf 74 | AS interf DR inactive | AS interf ctr inactive
O=C(CN1CCCCC1)Nc1c2c(nc3ccccc13)CCCC2	MITF inh 66 | MITF inh conf inactive | AS interf ctr inactive
c1ccc(CN2CCN(Cc3cn4ccccc4n3)CC2)cc1	none
COCCCNC(=O)Cn1nnc(-c2ccc(NC(=O)CC(C)C)cc2)n1	none
c1cc(-c2ccc3cnc(Nc4ccc(-n5cnc(N6CCOCC6)n5)cc4)nc3c2)cs1	none
Cc1cccc(C)c1NC(=O)c1sc(=S)n(CCc2ccccc2)c1N	none
C(=N\n1cnnc1)/c1ccc2c(c1)OCO2	none
O=[N+]([O-])c1ccc(S(=O)(=O)N2CCN(Cc3cccc(Br)c3)CC2)cc1	MITF inh 77 | MITF inh conf inactive | AS interf ctr inactive
O=C(CNCCCN1CCOCC1)Nc1ccc(N2CCCC2)cc1	MITF inh 54.3 | MITF inh conf inactive | AS interf ctr inactive
CCN(CC)S(=O)(=O)c1cccc(C(=O)N/N=C(\C)c2ccc(O)cc2O)c1	none
CC(=O)Nc1ccc(N2C(=O)c3cccc(Cl)c3C2=O)cc1	none
Cc1ccccc1NC(=O)c1cnn(-c2ccc(F)cc2)c1C1CCNCC1	none
Fc1ccccc1CN1CCN(Cc2ccccc2C(F)(F)F)CC1	MITF inh 65 | MITF inh conf inactive | AS interf ctr inactive
CCOC(=O)N1CCN(C(=S)Nc2ccc(OCC)cc2)CC1	MITF inh 101.8 | MITF inh conf 64.1 | AS interf DR inactive | AS interf ctr inactive
N#Cc1c(C#N)c(N)n(N)c1N	MITF inh 94 | MITF inh conf 95 | AS interf ctr 73
CCCC(=O)Nc1cnc(NC(=O)c2ccccc2)cc1C	none
O=C1c2c(O)cccc2Cc2cccc(O)c21	MITF inh 85.9! | MITF inh conf 115.5 | AS interf DR inactive | AS interf ctr inactive
CCC1=NN2C(=N)/C(=C/c3cc(Br)c(OCCOc4ccc(Br)cc4)c(OC)c3)C(=O)N=C2S1	none
N#Cc1c(-c2ccco2)cc(-c2ccco2)nc1N	MITF inh 85 | MITF inh conf 73 | AS interf DR inactive | AS interf ctr inactive
N#C/C(=C\C=C\c1ccco1)C(N)=S	MITF inh 65 | MITF inh conf 60 | AS interf ctr 87
Cc1ccc(C(=O)N/C(=C\c2ccco2)C(=O)NCCCn2ccnc2)cc1	MITF inh 74.3 | MITF inh conf 38.5 | AS interf ctr 53.1
O=C(NNC(=S)NCc1ccco1)c1ccccn1	MITF inh 117.0 | MITF inh conf 46.3 | AS interf ctr 66.7
